Where “and” joins values, the source holds several entries; their conditions need not be identical. Equal entries are not always repeated. Records with an inconclusive call do not appear. Where a structure was tested more than once in an assay, its records may differ in their call. Calls of active or inactive are those of the source. How the source made its calls: active means hit-call score of the fitted dose curve at least 0.9, where 1 is the maximum; inconclusive means response in the unintended direction; inactive means score below 0.9.

Peroxisome proliferator-activated receptor gamma (Homo sapiens), sequence (P37231 whole entry, looked up, the tested form may be a part): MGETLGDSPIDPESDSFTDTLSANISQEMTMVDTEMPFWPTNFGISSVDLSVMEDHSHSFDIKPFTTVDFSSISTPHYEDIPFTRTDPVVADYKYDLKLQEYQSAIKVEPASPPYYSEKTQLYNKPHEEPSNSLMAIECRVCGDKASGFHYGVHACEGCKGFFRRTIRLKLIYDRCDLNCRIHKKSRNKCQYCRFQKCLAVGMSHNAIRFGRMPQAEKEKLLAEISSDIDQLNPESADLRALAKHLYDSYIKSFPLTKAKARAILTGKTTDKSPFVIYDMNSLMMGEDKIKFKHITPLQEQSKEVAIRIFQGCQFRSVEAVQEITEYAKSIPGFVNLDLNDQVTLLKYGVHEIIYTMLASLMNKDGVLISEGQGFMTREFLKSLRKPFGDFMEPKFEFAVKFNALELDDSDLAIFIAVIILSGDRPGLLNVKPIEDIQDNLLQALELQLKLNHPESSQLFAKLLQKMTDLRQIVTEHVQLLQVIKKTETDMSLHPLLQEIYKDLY

The first assay deals with Retinoic acid receptor RXR-alpha (Homo sapiens) (UniProt P19793). As to the kind of experiment: OT_NURR1_NURR1RXRa_1440: Odyssey Thera (OT) 24-hour HEK293T Protein Complementation Assay for Nurr1/retinoid X receptor (RXR) (AID 2283386). The method in brief: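 Cell-based binding reporter: HEK293T cells, 24 h exposure, fluorescence-detected fragment complementation, DMSO as baseline.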
Retinoic acid receptor RXR-alpha (Homo sapiens), sequence (P19793 whole entry, looked up, the tested form may be a part): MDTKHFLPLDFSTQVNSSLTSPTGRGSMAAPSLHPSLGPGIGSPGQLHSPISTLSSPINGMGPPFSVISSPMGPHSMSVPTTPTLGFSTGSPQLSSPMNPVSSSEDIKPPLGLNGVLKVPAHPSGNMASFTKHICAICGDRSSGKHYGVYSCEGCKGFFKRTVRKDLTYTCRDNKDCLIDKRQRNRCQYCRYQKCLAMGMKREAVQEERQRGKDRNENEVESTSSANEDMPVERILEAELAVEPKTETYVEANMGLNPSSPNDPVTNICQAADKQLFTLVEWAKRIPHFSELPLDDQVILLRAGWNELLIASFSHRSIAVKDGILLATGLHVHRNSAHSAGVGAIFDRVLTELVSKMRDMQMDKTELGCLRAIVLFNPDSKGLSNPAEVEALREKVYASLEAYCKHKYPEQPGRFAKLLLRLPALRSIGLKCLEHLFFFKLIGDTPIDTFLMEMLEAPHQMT
Take `CN(C)C(=O)Nc1ccc(Cl)c(Cl)c1`: the call was inactive. For `CC(=O)S[C@@H]1CC2=CC(=O)CC[C@]2(C)[C@H]2CC[C@@]3(C)[C@@H](CC[C@@]34CCC(=O)O4)[C@H]12`, the result was inactive.

The term AC50 denotes the midpoint of the concentration-response curve, whichever way the signal moves. `C=CCOC(Cn1ccnc1)c1ccc(Cl)cc1Cl` (stereo unspecified): the AC50 was 78.5 µM (active) and 79 µM (active). Consider `CCC(C)OC(=O)N1CCCCC1CCO` (stereo unspecified), for which the molecule was classed as inactive. Turning to `CCCCOCCOCCOCc1cc2c(cc1CCC)OCO2`, the molecule was called inactive. The same measure, in the same setting: next, `Oc1ccc(C(c2ccc(O)cc2)C(Cl)(Cl)Cl)cc1`: “inactive”; `CCCOC(=O)NCCCN(C)C`: “inactive”. Turning to `c1ccc(Nc2ccccc2)cc1`, the result was inactive.

On to `CSC(=O)c1cccc2nnsc12`, for which the result was inactive.

In the case of `C[C@]12CC[C@@H]3c4ccc(O)cc4C[C@@H](CCCCCCCCCS(=O)CCCC(F)(F)C(F)(F)F)[C@H]3[C@@H]1CC[C@@H]2O` (stereo partly specified), the result was inactive. On the same count and under the same terms, next, `CC(C)(c1ccc(O)cc1)c1ccc(O)cc1`: “inactive”. On to `S=C([S-])NCCNC(=S)[S-].[Mn+2]`, for which the AC50 is 69.5 µM (active) and the molecule was called inactive. Regarding `CC(=O)[C@H]1CC[C@H]2[C@@H]3CCC4=CC(=O)CC[C@]4(C)[C@H]3CC[C@]12C`, the molecule was classed as inactive. Regarding `COC(=O)c1ccc(I)cc1S(=O)(=O)NC(=O)Nc1nc(C)nc(OC)n1`, the result was inactive. Consider `CCOC(=O)C(C)Oc1ccc(Oc2nc3ccc(Cl)cc3o2)cc1` (stereo unspecified), for which the outcome was inactive. With `CCNc1nc(N)nc(Cl)n1`, the result was inactive. In the case of `S=C(S)NCCNC(=S)S.[Mn+2].[S-]C([S-])=NCCN=C([S-])[S-].[Zn+2]`, the AC50 was 40.2 µM (active) [middle of 4 runs] and the call was inactive.

Take `COc1c(Cl)ccc(Cl)c1C(=O)O`: the molecule was classed as inactive. With `CCCCCCC(C)OC(=O)COc1nc(F)c(Cl)c(N)c1Cl` (stereo unspecified), the result was inactive. In the case of `CCSC(=O)N(CC(C)C)CC(C)C`, the outcome was inactive.

As to `COC(=O)CSc1cc(N=c2sc(=O)n3n2CCCC3)c(F)cc1Cl`, the outcome was inactive. Take `CCCCC(CC)COC(=O)c1ccccc1C(=O)O` (stereo unspecified): the call was inactive. In the case of `CCCN(CCC)C(=O)SCC`, the molecule was called inactive. Take `COC(=O)c1ccccc1C(=O)O`: the outcome was inactive. As for `CCCCC(CC)CN1C(=O)C2C3C=CC(C3)C2C1=O` (stereo unspecified), the molecule was called inactive.

A further assay addresses Peroxisome proliferator-activated receptor gamma (Homo sapiens) (UniProt P37231). Nature of the assay: OT_PPARg_PPARgSRC1_0480: Odyssey Thera (OT) 8-hour Protein-Complementation Assay for Peroxisome Proliferator-activated Receptor Gamma / SRC-1 Co-activator (AID 2283387).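 Further: nuclear to cytoplasmic split Venus YFP fluorescence ratio reporting PPARg SRC-1 interaction.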 Summed up:
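HEK293T transiently transfected with PPARg and SRC-1 fused to Venus YFP fragments, compounds 8 h at 37C. Fixed, Draq5-stained cells imaged; nuclear/cytoplasmic 488 nm fluorescence ratio over at least 350 cells per image; gain fitted versus DMSO.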
`CN(C)C(=O)Nc1ccc(Cl)c(Cl)c1`: the molecule was called inactive. As to `CC(=O)S[C@@H]1CC2=CC(=O)CC[C@]2(C)[C@H]2CC[C@@]3(C)[C@@H](CC[C@@]34CCC(=O)O4)[C@H]12`, the result was inactive. For the molecule `C=CCOC(Cn1ccnc1)c1ccc(Cl)cc1Cl` (stereo unspecified), the outcome was inactive.

Turning to `CC(C)(C)[C@@H](O)[C@@H](Cc1ccc(Cl)cc1)n1cncn1`, the result was inactive. Regarding `CCC(C)OC(=O)N1CCCCC1CCO` (stereo unspecified), the result was inactive. `CCCCOCCOCCOCc1cc2c(cc1CCC)OCO2`: the outcome was inactive. Turning to `Oc1ccc(C(c2ccc(O)cc2)C(Cl)(Cl)Cl)cc1`, the molecule was classed as inactive. With `CCCOC(=O)NCCCN(C)C`, the result was inactive. As for `c1ccc(Nc2ccccc2)cc1`, the result was inactive. On to `CSC(=O)c1cccc2nnsc12`, for which the outcome was inactive.

Take `C[C@]12CC[C@@H]3c4ccc(O)cc4C[C@@H](CCCCCCCCCS(=O)CCCC(F)(F)C(F)(F)F)[C@H]3[C@@H]1CC[C@@H]2O` (stereo partly specified): the molecule was called inactive. The same measure, in the same setting: the entry for `CC(C)(c1ccc(O)cc1)c1ccc(O)cc1` is “inactive”; for `S=C([S-])NCCNC(=S)[S-].[Mn+2]` it is “inactive”; for `CC(=O)[C@H]1CC[C@H]2[C@@H]3CCC4=CC(=O)CC[C@]4(C)[C@H]3CC[C@]12C` it is “inactive”. Regarding `N[C@@H](Cc1cc(I)c(Oc2ccc(O)c(I)c2)c(I)c1)C(=O)O`, the call was inactive. For `COC(=O)c1ccc(I)cc1S(=O)(=O)NC(=O)Nc1nc(C)nc(OC)n1`, the call was inactive.

As for `CCOC(=O)C(C)Oc1ccc(Oc2nc3ccc(Cl)cc3o2)cc1` (stereo unspecified), the result was inactive. Turning to `S=C(S)NCCNC(=S)S.[Mn+2].[S-]C([S-])=NCCN=C([S-])[S-].[Zn+2]`, the molecule was classed as inactive.

As to `COc1c(Cl)ccc(Cl)c1C(=O)O`, the molecule was classed as inactive.

With `CCSC(=O)N(CC(C)C)CC(C)C`, the result was inactive.

`COC(=O)CSc1cc(N=c2sc(=O)n3n2CCCC3)c(F)cc1Cl`: the molecule was called inactive.

Consider `CCCN(CCC)C(=O)SCC`, for which the result was inactive. For the molecule `COC(=O)c1ccccc1C(=O)O`, the outcome was inactive. As for `CCCCC(CC)CN1C(=O)C2C3C=CC(C3)C2C1=O` (stereo unspecified), the result was inactive.

The record behind these values is PubChem BioAssay (EPA / NIEHS).
